The record followed here is ChEMBL document CHEMBL4513146, “CO-ADD screening of Karazin Kharkiv National University (Ukraine) compounds”.

The test system of experiment [1] is Klebsiella pneumoniae. To be noted: Concentration 32 ug.mL-1;; ASSAY_TEST Inhibition of Bacterial Growth; detection method Absorption (OD600); MEDIA CAMHB; plate type 384well; NBS; CORNING #3640; time 18 hr.
Experiment [2] has as its system Candida albicans. To be noted: Concentration 32 ug.mL-1; ASSAY_TEST Inhibition of Fungal Growth; detection method Absorption (OD530).
For experiment [3], the system named is Cryptococcus neoformans. The conditions noted are these: Concentration 32 ug.mL-1; ASSAY_TEST Inhibition of Fungal Growth; detection method Resazurin; Absorption (OD600-OD570); plate type 384well; NBS; CORNING #3640. (Alamar Blue is a resazurin reagent that responds to reducing activity.)

Molecules are shown by their SMILES. Entries with a potency or affinity are not part of this list.

On to `Cc1nc(-c2ccccn2)cc2nn(CC(=O)Nc3ccccc3C(F)(F)F)c(=O)n12`, for which the Inhibition in experiment [1] was 3.31%; in experiment [2] it was 0.65%; in experiment [3], -8.99%.

Turning to `Cc1ccc(Oc2nccn3c(=O)n(CC(=O)Nc4ccc(C)cc4Cl)nc23)cc1`, the Inhibition in experiment [1] is recorded as 4.57%; in experiment [2] it was 3.92%; in experiment [3], -3.03%.

On to `O=C(CCc1nnc2c3cc(-c4ccccc4)nn3ccn12)N1CCN(C(=O)c2ccco2)CC1`, for which the results for the Inhibition in experiment [1], in experiment [2] and in experiment [3] were 11.67%, 2.11% and -4.62%, respectively.

For the molecule `O=C(Cn1nc2ccc(SC3CCCCC3)nn2c1=O)NCc1ccc(Cl)cc1`, the Inhibition in experiment [1] was 12.01%; in experiment [2] it was 5.78%; in experiment [3], -20.43%.

With `COc1ccc(-c2cc3c4nnc(SCC(=O)N(C)c5ccccc5)n4ccn3n2)cc1`, the Inhibition in experiment [1] was 5.6%; in experiment [2] it was 32.67%; in experiment [3] it was -11.25%.

Regarding `O=C(CSc1nnc2c(=O)n(-c3ccc(F)cc3)ccn12)c1ccccc1Cl`, the results for the Inhibition in experiment [1], in experiment [2] and in experiment [3] were 14.55%, 8.47% and -13.46%, respectively.

With `Cc1cc(C)c(NC(=O)Cn2nc3ccc(Sc4cccc(F)c4)nn3c2=O)c(C)c1`, the figures for the Inhibition in experiment [1], in experiment [2] and in experiment [3] were 1.06%, 2.95% and -10.61%, respectively.

On to `CCc1ccc(N(Cc2ccc(OC)cc2)S(=O)(=O)c2cccn3c(C)nnc23)cc1`, for which the figures for the Inhibition in experiment [1], in experiment [2] and in experiment [3] were 6.54%, 3.18% and -10.92%, respectively.

Turning to `O=C(CSc1nnc2c(=O)n(-c3ccc(Br)cc3)ccn12)Nc1cc(F)ccc1F`, the Inhibition in experiment [1] is listed as 10.57%; in experiment [2], 7.34%; in experiment [3], -16.33%.

In the case of `O=C(CSc1nnc2n(CC3CCCO3)c(=O)c3sccc3n12)Nc1ccc(F)cc1Cl` (stereo not given), the Inhibition in experiment [1] is reported as 1.23%; in experiment [2], -2.01%; in experiment [3], -23.1%.

As to `COc1ccc(Cl)cc1NC(=O)CSc1nc2ccccc2n2c(C(C)C)nnc12`, the Inhibition is given as -0.34% in experiment [1], 58.61% in experiment [2] and -12.46% in experiment [3].

As to `CCc1ccccc1NC(=O)Cn1nc2cc(C)nc(Nc3ccc(F)c(C)c3)n2c1=O`, the Inhibition was 11.82% in experiment [1], 5.42% in experiment [2] and -2.36% in experiment [3].

On to `COc1cccc(-n2ccn3c(SCc4ccc(Cl)cc4)nnc3c2=O)c1`, for which the Inhibition is listed as 9.45% in experiment [1], 2.03% in experiment [2] and -6.31% in experiment [3].

With `CC(C)(C)Sc1ccc2nn(CC(=O)N3CCN(c4ccc(F)cc4)CC3)c(=O)n2n1`, the Inhibition is reported as 10% in experiment [1], 3.9% in experiment [2] and -8.43% in experiment [3].

On to `CCCN(C)c1nccn2c(=O)n(CC(=O)Nc3ccc(F)cc3)nc12`, for which the Inhibition in experiment [1] is reported as 16.44%; in experiment [2], 1.98%; in experiment [3], -8.83%.

On to `Cc1ccc(Sc2nccn3c(=O)n(CC(=O)Nc4ccc(C)c(Cl)c4)nc23)c(C)c1`, for which the Inhibition in experiment [1] is listed as 10.52%; in experiment [2] it was -2.58%; in experiment [3] it was -26.74%.

`Cc1nnc2ccc(S(=O)(=O)N(Cc3ccccc3)c3ccc(Cl)cc3)cn12`: the Inhibition in experiment [1] is 0.23%; in experiment [2] it was -0.42%; in experiment [3], -6.05%.

With `Cc1ccc(NC(=O)CSc2nnc3c4cc(-c5ccccc5)nn4ccn23)c(C)c1`, the Inhibition is -1.1% in experiment [1], 4.18% in experiment [2] and -18.24% in experiment [3].

Take `CCC(C)NC(=O)Cn1c(=O)c2nnc(C)n2c2ccccc21` (stereo not given): the Inhibition in experiment [1] is 11.59%; in experiment [2] it was 0.05%; in experiment [3] it was -11.45%.

In the case of `COC(=O)c1ccc(NC(=O)Cn2nc3ccc(SCc4ccc(Cl)cc4)nn3c2=O)cc1`, the Inhibition is 3.21% in experiment [1], 46.24% in experiment [2] and -5.53% in experiment [3].

On to `COc1ccc(NC(=O)c2ccc3nn(CC(=O)Nc4ccc(S(C)(=O)=O)cc4)c(=O)n3c2)cc1`, for which the Inhibition in experiment [1] is reported as 1.84%; in experiment [2] it was 15.13%; in experiment [3], -4.16%.

With `COc1cccc(Sc2nc3ccccc3n3c(=O)n(CC(=O)Nc4cccc(F)c4)nc23)c1`, the Inhibition in experiment [1] was 12.26%; in experiment [2], -1.78%; in experiment [3] it was -25.49%.

Turning to `CCc1ccccc1NC(=O)Cn1nc2c(SC3CCCCC3)nccn2c1=O`, the Inhibition was 9.89% in experiment [1], -0.63% in experiment [2] and -27.01% in experiment [3].

Consider `Cc1ccc(Sc2nccn3c(=O)n(CC(=O)Nc4ccccc4C)nc23)c(C)c1`, for which the Inhibition in experiment [1] was 6.75%; in experiment [2] it was 4.26%; in experiment [3], -25.74%.

`CCCn1c(=O)c2sccc2n2c(=O)n(Cc3ccc(Cl)cc3)nc12`: the Inhibition in experiment [1] was 4.43%; in experiment [2], 0.41%; in experiment [3] it was -22.99%.

Take `COc1ccc(C(=O)CSc2nnc3c(=O)n(-c4ccc(Br)cc4)ccn23)cc1`: the Inhibition in experiment [1] was 6.12%; in experiment [2], 4.09%; in experiment [3] it was -7.3%.

As for `COc1cccc(CNC(=O)Cn2nc3c4cc(-c5cc(C)ccc5C)nn4ccn3c2=O)c1OC`, the Inhibition in experiment [1] is reported as 6.77%; in experiment [2], -1.47%; in experiment [3], -13.57%.

In the case of `CCOc1ccc(C(=O)CSc2nnc3c(=O)n(-c4ccc(C)c(C)c4)ccn23)cc1`, the Inhibition in experiment [1] is 1.39%; in experiment [2], 10.64%; in experiment [3], -7.55%.

With `Cc1ccc(Cl)cc1N1CCN(C(=O)CCc2nnc3c4cc(-c5ccccc5)nn4ccn23)CC1`, the Inhibition in experiment [1] is 5.47%; in experiment [2], 0.3%; in experiment [3] it was -6.62%.

In the case of `CCc1cccc(NC(=O)Cn2nc3c(SC4CCCCC4)nccn3c2=O)c1`, the Inhibition in experiment [1] is recorded as 3.05%; in experiment [2] it was 12%; in experiment [3], -17.3%.

Usually Inhibition stands for the relative decrease from the control value, in per cent.
